A selection: hits, their analogues and other compounds. The true share with any hit is near 4.7%.
HepG2 tox-1 = counter-screen for TGF-b inhibitors: cytotoxicity in HepG2 cells. HepG2 CAGA-GFP viability, ATP luminescence, 18 h. Potency, µM (titrated, usually from 46.1 µM), hits mostly cytotoxic. hit rate 0.76% among 410,000
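CellTiter-Glo luminescence gave cytotoxicity after 18 hours at 37 degrees C. The cells were HepG2 CAGA-GFP in 1% FBS DMEM, stimulated with 500 pg/mL TGF-beta after compound addition. %Activity was normalised to no-cell wells (complete cell-killing) and DMSO (no toxicity), and curves were fitted and classified.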
D3 antag = blocks the human D3 dopamine receptor. P35462. D3R cells, DiscoveRx beta-arrestin luminescence, antagonist mode; stronger effect = lower value. max response, negative = inhibition, %. hit rate 2.5% among 360,000; in the data active = max response below about -50%; inconclusive = no clear call, values can overlap the other calls
Target sequence (P35462 whole entry, looked up): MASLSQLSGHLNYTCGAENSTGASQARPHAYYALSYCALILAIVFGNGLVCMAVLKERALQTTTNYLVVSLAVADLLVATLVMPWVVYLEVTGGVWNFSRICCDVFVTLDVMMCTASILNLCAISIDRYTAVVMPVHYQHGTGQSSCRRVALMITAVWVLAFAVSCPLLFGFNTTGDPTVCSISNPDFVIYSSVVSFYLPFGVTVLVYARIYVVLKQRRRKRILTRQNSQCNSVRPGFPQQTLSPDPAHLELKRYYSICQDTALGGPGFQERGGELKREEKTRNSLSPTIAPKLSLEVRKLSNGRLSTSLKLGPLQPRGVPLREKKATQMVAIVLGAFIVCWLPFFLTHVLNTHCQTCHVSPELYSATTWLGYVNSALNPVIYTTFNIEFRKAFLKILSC
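Cells plated overnight at 1500 cells/well, then exposed to library compounds with dopamine controls for 90 minutes at 37 degrees C. DiscoveRx reagent added for 30–60 minutes at room temperature; luminescence read, quantitative HTS format.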
TGFb inhibitor = TGF-b pathway inhibition; HepG2 CAGA-GFP TGF-b/SMAD3 reporter, GFP fluorescence, 18 h; TGF-beta stimulated, 500 pg/mL final; Potency, µM (top dose mostly 46.1 µM), usual class: inhibitors; hit rate 1.2% among 410,000; also: nearly all actives have a fitted effect of over 65% in size
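Cell-based qHTS in HEPG2 carrying a CAGA-GFP Smad reporter; compounds added before 500 pg/mL final TGF-beta, 18 h incubation at 37 degrees C, GFP fluorescence quantified per cell by imaging cytometry.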
ATXN2 expr inh = inhibitors of ATXN2 expression; AID 1745845; Potency, µM (top dose mostly 57 µM), usual class: inhibitors; HEK-293 ATXN2-luciferase reporter, luminescence, 24 h; hit rate 0.72% among 360,000; also: nearly all actives have a fitted effect of over 55% in size
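qHTS (up to 57 uM final) was run with 24 h compound exposure of reporter cells at 37 °C. Each well was multiplexed: SteadyGlo luminescence measured ATXN2-luciferase expression after a fluorogenic Gly-Phe-AFC viability readout (25 uM final).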
S2 tox = viability counter-screen for ATXN expression inhibitors | hit rate 0.49% among 400,000 | Potency, µM (titrated, usually from 56.7 µM), actives largely listed as cytotoxic | S2 cells (HEK-293 line with an ATXN2-luciferase reporter) viability, CellTiter-Fluor protease fluorescence, 24 h | AID 651635; also: nearly all actives have a fitted effect of over 40% in size
D3 ag = agonists of human D3 dopamine receptor; D3R DiscoveRx beta-arrestin cells, luminescence, 90 min; AID 652048; P35462; max activation, %; hit rate 0.58% among 410,000; in the data active = max activation above about 30%
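Cells at 1500/well, incubated overnight, then treated with pinned compounds (dopamine as control) for 90 min at 37 degrees C. DiscoveRx reagent added for 30 - 60 minutes at room temperature; luminescence read.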
TGFb confirm = confirmation of TGF-b signaling inhibitors in HepG2 reporter cells | shares compounds with TGFb inhibitor | hit rate 63% among 1,600 | Potency, µM (titrated, usually from 46.1 µM), most hits filed as inhibitors | AID 720534 | HepG2 CAGA-GFP TGF-b reporter, GFP fluorescence, 18 h; cells stimulated with TGF-beta, 500 pg/mL; also: nearly all actives have a fitted effect of over 65% in size
HepG2 tox-2 = toxic to HepG2 cells in TGF-b counterscreen | HepG2 CAGA-GFP viability, ATP luminescence, 18 h; cells stimulated with TGF-beta, 500 pg/mL | Potency, µM (series often up to 46.1 µM), most hits filed as inhibitors | hit rate 27% among 1,600 | shares compounds with TGFb inhibitor; also: nearly all actives have a fitted effect of over 70% in size
CCL64 TGFb inh = blocks TGF-b signaling in CCL64 reporter cells. shares compounds with TGFb inhibitor. CCL64 CAGA-GFP reporter, TGF-b stimulated, GFP fluorescence, 18 h. Potency, µM (series often up to 46.1 µM), usual class: inhibitors. hit rate 41% among 1,600; also: nearly all actives have a fitted effect of over 65% in size
COP TGFb inh = validation of TGF-b inhibitors in HepG2 COP promoter reporter. hit rate 3% among 1,600. HepG2 COP-GFP TGF-b reporter, GFP fluorescence, 18 h; cells stimulated by added recombinant TGF-beta. shares compounds with TGFb inhibitor. Potency, µM (doses to about 46.1 µM), most hits filed as inhibitors; also: nearly all actives have a fitted effect of over 70% in size
Numbers stand for hits; - = inactive; ? = inconclusive; . = not tested or not shown. Unless noted, calls follow the shape of the dose curve; as a rule, active = well fitted curve in the direction sought with a large enough effect; inconclusive = small, poorly fitted or top-dose-only effect, or another doubt; inactive = no such curve, though single readings can be large; an effect the other way counts as inactive or inconclusive.

SMILES	HepG2 tox-1	D3 antag	TGFb inhibitor	ATXN2 expr inh	S2 tox	D3 ag	TGFb confirm	HepG2 tox-2	CCL64 TGFb inh	COP TGFb inh
C=C1C(O)[C@@H]2O[C@]3(CC[C@H](/C=C/C(C)[C@@H]4CC(C)=CC5(O[C@H](C[C@@](C)(O)C(=O)O)CCC5O)O4)O3)CC[C@H]2O[C@@H]1C(O)CC(C)[C@H]1OC2(CCCCO2)CCC1C (stereo not given in full)	-	-131.6	0.0891µM	0.316µM	?	-	0.0206µM	0.0517µM	0.082µM	?
c1ccc(C2c3ccccc3-n3nncc3CN2CC2CCCCC2)cc1 (stereo not given)	-	?	11.2µM	-	-	-	18.4µM	?	25.9µM	-
Nc1c2c(nc3sc4c(c13)CCCCC4)CCCC2	-	-	20µM	-	?	-	14.6µM	?	?	-
COc1ccc(C[C@H]2NC[C@H](O)[C@H]2OC(C)=O)cc1	-	-	0.224µM	0.1µM	?	-	0.0731µM	0.651µM	0.103µM	-
COc1cccc(CNC(=O)Cn2c(=O)oc3cc(S(=O)(=O)N4CCCCCC4)ccc32)c1	-	.	?	.	.	-	.	.	.	.
O=[N+]([O-])c1oc2ccc3ccccc3c2c1CCO	-	-	4.47µM	?	?	-	0.82µM	1.16µM	?	-
O=C(Nc1ccc(Cl)cc1)Nc1ccc(Cl)c(Cl)c1	-	-	3.16µM	?	?	-	?	20.6µM	5.17µM	-
CCN1CCCC1CNC(=O)C(O)(c1ccccc1)c1ccccc1 (stereo not given)	.	.	.	-	-	.	.	.	.	.
CC(=O)OCC12CC(OC(=O)CC(C)C)C(C)=CC1OC1C(O)C(OC(C)=O)C2(C)C12CO2 (stereo not given)	-	-	-	-	?	-	0.0103µM	.	0.0052µM	-
C=C(C)[C@@]12OC3(c4ccccc4)O[C@@H]1C1[C@@H]4O[C@]4(CO)[C@@H](O)[C@]4(O)C(=O)C(C)=C[C@H]4[C@@]1(O3)[C@H](C)[C@H]2OC(=O)/C=C/C=C/c1ccccc1 (stereo not given in full)	-	-61.3	-	-	?	-	?	?	?	-
Nc1ccccc1C(=O)OCC(O)CO (stereo not given)	.	.	.	-	-	.	.	.	.	.
COC(=O)C1=C(c2ccc(-c3ccccc3)c(F)c2)C[C@@H]2CC[C@H]1N2C(=O)NCc1cc(C)oc1C(F)(F)F	-	-	1.58µM	?	?	-	?	-	?	-
O=C(Cn1c(=O)oc2cc(S(=O)(=O)NCc3ccccc3)ccc21)NCc1ccc(F)cc1	-	.	?	-	?	-	.	.	.	.
COC(=O)C1=C(c2ccc(-c3ccccc3)c(F)c2)C[C@@H]2CC[C@H]1N2C(=O)NCc1ccco1	-	-	?	?	?	-	8.2µM	?	?	-
COC(=O)C1=C(c2ccc(F)cc2OCc2ccccc2)C[C@@H]2CC[C@H]1N2C(=O)NCc1ccccc1OC	-	-	?	-	?	-	?	-	?	-
Oc1ccccc1CN(CCc1ccccc1)Cc1ccccc1	-	-	?	-	-	-	.	.	.	.

Screening results (PubChem BioAssay)
